Experimental data reported in PubChem BioAssay AID651784 (National Center for Advancing Translational Sciences (NCATS), 2012).
Results filed as inconclusive are left out. Activity calls are given as the source filed them. The call rests on the fitted dose curve; in most records, active means well fitted inhibition curve with a large enough effect; inconclusive means small, poorly fitted or top-dose-only effect; inactive means no such curve, though single readings can be large or run the other way.

experiment: Acumen qHTS Assay for Inhibitors of the mTORC1 Signaling Pathway in MEF (Tsc2-/-, p53-/-) Cells: Hit Validation; settings: Acumen imaging; activity change, negative = inhibition: at 37.3 µM (top of the series);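 further: phospho-rpS6 Ser235/236 immunofluorescence normalized to propidium iodide cell count; nearly all actives have a fitted effect of over 65% in size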;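 on activity change, negative = inhibition: cells exposed to compound for 24 hours; plate controls were DMSO for no effect and 7.5 nM rapamycin control for full effect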
Potency means the concentration at half of the fitted maximal effect.

Structure (SMILES)	activity change, negative = inhibition [%]	Potency
CCC(Sc1nncn2c1cc1oc(C)cc12)C(=O)Nc1ccc(F)cc1 (stereo not given)	12.3	–
CCCCOc1cccc(C(=O)N(Cc2cccs2)c2ccc(OC)cc2)c1	–	16.5 µM (active)
CCOc1ccc(S(=O)(=O)N(C(=O)c2ccncc2)c2ccc3oc(C)c(C(=O)OC)c3c2)cc1	–	3.69 µM (active)
CCCCCn1c(=N)n(CC(O)COc2cccc(C)c2)c2ccccc21 (stereo not given)	–	5.85 µM (active)
O=c1oc2ccccc2cc1-c1cn2cc(Cc3ccccc3F)sc2n1	–	16.5 µM (active)
CCN(CC)CCOC(=O)c1ccc(NC(=O)c2nn(-c3ccc(C)cc3)c(=O)c3c2c2ccccc2n3C)cc1	–	4.14 µM (active)
Cc1cc(C)c(NC(=O)C2CCN(c3nc4ccccc4n4cccc34)CC2)c(C)c1	–	14.7 µM (active)
Cc1cccc(OCC(O)Cn2c(=N)n(CCN3CCCCC3)c3ccccc32)c1 (stereo not given)	–	5.85 µM (active)
Cc1ccc(C)c(NC(=O)Nc2cc3c(cc2N2CCCCC2)n(C)c(=O)n3C)c1	3.56	–
Cc1cccc(OCC(=O)Nc2ccc(-c3nc4cc(C)ccc4o3)c(O)c2)c1	–	6.56 µM (active)
CCCCNC(=O)CSc1c2c(nc3ccc(Cl)cc13)CCCC2	-28.5	–
CCCCN(C)CCNC(=O)C1CCN(c2nc3ccc(CC)cc3s2)CC1	-90.7	–
COCc1oc2ccc(NS(=O)(=O)c3ccc(C)cc3)cc2c1C(=O)OC	-61.3	–
CCOc1ccc(C(=O)Nc2ccc3nc4c(c(Nc5ccccc5OC)c3c2)CCCC4)cc1	-66.6	–
CC(C)Cc1ccc(S(=O)(=O)N2CCC(c3ccncc3)CC2)cc1	–	4.65 µM (active)
